Data: PubChem BioAssay (NCI)
Values joined by “and” are separate entries in the source; they are usually repeats but may differ in a detail not shown here. Equal entries are not always repeated. Compounds without any hit were thinned out: in the full panel of roughly 79,000, 15% have a hit. A structure can be active in one record and inactive in another. Active and inactive are the calls of the source. Rule as the data show it: active = growth inhibition above about 70%; inactive = the rest.

Legend:
[1] = NCI Yeast Anticancer Drug Screen. Data for the rad50 strain (AID 155);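 also: 0% = growth of vehicle-only cultures of the same strain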; details: S. cerevisiae rad50 strain growth inhibition, stronger effect = higher value
How it was run: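 Compounds were tested on a yeast strain with an engineered DNA damage repair alteration; the reported value is growth inhibition normalised to vehicle treatment.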

[2] = NCI Yeast Anticancer Drug Screen. Data for the mec2-1 strain (AID 157); details: S. cerevisiae mec2-1 strain, stronger effect = higher value
How it was run: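 Using mec2-1 yeast: add compound, measure growth, express inhibition versus vehicle-treated cultures.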

[3] = NCI Yeast Anticancer Drug Screen. Data for the sgs1 mgt1 strain (AID 161);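 also: 0% = growth of cultures given vehicle only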; details: S. cerevisiae sgs1 mgt1 strain, stronger effect = higher value
How it was run: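 Percent growth inhibition was derived by comparing compound-exposed mutant yeast with vehicle-exposed cultures. The strain carries alterations in DNA damage repair.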

[4] = NCI Yeast Anticancer Drug Screen. Data for the cln2 rad14 strain (AID 165);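 also: 0% = growth equal to vehicle treated cultures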; details: S. cerevisiae cln2 rad14 strain, stronger effect = higher value
How it was run: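 Yeast strain cln2 rad14, bearing defects in cell cycle control and DNA repair, serves as the test system; values reflect growth inhibition compared with vehicle.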

[5] = NCI Yeast Anticancer Drug Screen. Data for the bub3 strain (AID 167); details: S. cerevisiae bub3 mutant strain, stronger effect = higher value
How it was run: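 Growth of a checkpoint-deficient yeast mutant is measured after compound exposure. Values represent inhibition relative to vehicle.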

[6] = NCI Yeast Anticancer Drug Screen. Data for the mlh1 rad18 strain (AID 175); details: S. cerevisiae mlh1 rad18 strain growth inhibition, stronger effect = higher value
How it was run: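 Steps: expose repair-defective yeast to compound; measure growth; express inhibition against vehicle-treated controls.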

[7] = at 5.0 µM (retest, dose inferred, filed as 0.5)
[8] = at 50.0 µM (retest, dose inferred, filed as 5.0)

| Compound | growth inhibition [1, 7] | growth inhibition [1, 8] | growth inhibition ([1]; at 50.0 µM) | growth inhibition [2, 7] | growth inhibition [2, 8] | growth inhibition ([2]; at 50.0 µM) | growth inhibition [3, 7] | growth inhibition [3, 8] | growth inhibition ([3]; at 50.0 µM) | growth inhibition [4, 7] | growth inhibition [4, 8] | growth inhibition ([4]; at 50.0 µM) | growth inhibition [5, 7] | growth inhibition [5, 8] | growth inhibition ([5]; at 50.0 µM) | growth inhibition [6, 7] | growth inhibition [6, 8] | growth inhibition ([6]; at 50.0 µM) |
| --- | --- | --- | --- | --- | --- | --- | --- | --- | --- | --- | --- | --- | --- | --- | --- | --- | --- | --- |
| CC12CCC(O)CC1=CCC1C2CCC2(C)C(NC(=O)C3CCCN3C(=O)CN(CCCl)CCCl)CCC12 (stereo not given) | -5% (inactive) | 56% (inactive) | 79% (active) | -4% (inactive) | 46% (inactive) | 72.5% (active) | 1% (inactive) | 80% (active) | 91.5% (active) | -5% (inactive) | 34% (inactive) | 63.2% (inactive) | -6% (inactive) | 38% (inactive) | 64.8% (inactive) | 12% (inactive) | 76% (active) | 86.8% (active) |
| COc1cc(/C=C/c2ccc(OC)c(OC)c2)cc(OC)c1 | -6% (inactive) | 10% (inactive) | 26.1% (inactive) | -2% (inactive) | 26% (inactive) | 15.1% (inactive) | -3% (inactive) | 68% (inactive) | 79% (active) | -4% (inactive) | 16% (inactive) | 47.6% (inactive) | 1% (inactive) | 69% (inactive) | 66.9% (inactive) | -3% (inactive) | 12% (inactive) | 59.5% (inactive) |
| BrCc1ccc2ncccc2c1 | 5% (inactive) | 98% (active) | 98.5% (active) | 4% (inactive) | 99% (active) | 98.9% (active) | 6% (inactive) | 98% (active) | 99% (active) | 11% (inactive) | 99% (active) | 98.5% (active) | 3% (inactive) | 99% (active) | 99% (active) | 1% (inactive) | 99% (active) | 98.5% (active) |
| CC/C(=C/c1ccc2c(c1)OCO2)[N+](=O)[O-] | 89% (active) | 99% (active) | 99.3% (active) | 59% (inactive) | 99% (active) | 99.8% (active) | 68% (inactive) | 99% (active) | 99.7% (active) | 28% (inactive) | 100% (active) | 99.1% (active) | 83% (active) | 99% (active) | 98.5% (active) | 66% (inactive) | 99% (active) | 99.4% (active) |
| c1cc2c(cc1NC1=NCCO1)CCCC2 | 14% (inactive) | 8% (inactive) | -37% (inactive) | 6% (inactive) | 4% (inactive) | -30% (inactive) | -1% (inactive) | 34% (inactive) | -6.4% (inactive) | 28% (inactive) | 21% (inactive) | 15.8% (inactive) | -33% (inactive) | -8% (inactive) | -22.6% (inactive) | 15% (inactive) | 11% (inactive) | -41.1% (inactive) |
| Oc1cccc[c]1[Hg][Cl] | 99% (active) | 99% (active) | 99.5% (active) | 99% (active) | 100% (active) | 99.7% (active) | 99% (active) | 99% (active) | 99.5% (active) | 100% (active) | 99% (active) | 98.6% (active) | 99% (active) | 99% (active) | 99.5% (active) | 99% (active) | 99% (active) | 99.5% (active) |
| CCc1cc2c(cc1O)C(C)(C)CCC2(C)C | -1% (inactive) | 7% (inactive) | 98% (active) | -2% (inactive) | -7% (inactive) | 97.8% (active) | -3% (inactive) | 7% (inactive) | 52.5% (inactive) | 5% (inactive) | 10% (inactive) | 98% (active) | 3% (inactive) | 18% (inactive) | 43% (inactive) | 0% (inactive) | 4% (inactive) | 98% (active) |
| C[As](c1ccc(Br)cc1)c1ccc(Br)cc1 | -4% (inactive) | 1% (inactive) | 3.6% (inactive) | -2% (inactive) | 20% (inactive) | 25.8% (inactive) | 7% (inactive) | 46% (inactive) | 75.5% (active) | -5% (inactive) | -18% (inactive) | 52.1% (inactive) | 2% (inactive) | 44% (inactive) | -14.2% (inactive) | 6% (inactive) | 22% (inactive) | 53% (inactive) |
| Nc1nc(CCl)cs1 | -2% (inactive) | -5% (inactive) | -2.05% (inactive) and -11.7% (inactive) | 0% (inactive) | -2% (inactive) | -24.7% (inactive) and -9.55% (inactive) | 1% (inactive) | -3% (inactive) | -17.6% (inactive) and -0.25% (inactive) | -7% (inactive) | -8% (inactive) | 75.8% (active) and -22.8% (inactive) | -4% (inactive) | -7% (inactive) | 52.4% (inactive) and 4.7% (inactive) | -2% (inactive) | -6% (inactive) | 17.8% (inactive) and -17% (inactive) |
| CC(=O)O[C@H]1C[C@@H]2OC3C=C(C)CCC3(C)[C@@]1(C)[C@@]21CO1 (stereo not given in full) | 99% (active) | 99% (active) | 92.5% (active) and 18.9% (inactive) | 100% (active) | 100% (active) | 94.3% (active) and 1.7% (inactive) | 99% (active) | 99% (active) | 94% (active) and 32.1% (inactive) | 99% (active) | 99% (active) | 92.2% (active) and 6.4% (inactive) | 99% (active) | 99% (active) | 92.7% (active) and 2.9% (inactive) | 99% (active) | 99% (active) | 92.8% (active) and 17.9% (inactive) |
